# Values joined by “and” are separate entries in the source; they are usually repeats but may differ in a detail not shown here. Identical values can stand only once. This is part of a sample that, as a whole, favours compounds with a hit. Of some 83,000 tested, about 20% had one in any assay.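 Note: values are percent growth. 100 is the growth of untreated cells, values between 100 and 0 indicate rising inhibition; between -100 and 0 indicates cell death.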 Unmarked numbers belong to inactive results. Active and inactive are the calls of the source.
# Tested on: U251 CNS
# Test: NCI-60 one-dose screen, 48 h (100 = growth as untreated, 0 = no growth, -100 = all killed)
# Settings: 10 µM unless noted
# Procedure: Growth inhibition of the U251 human tumor cell line is measured as a screen for anti-cancer activity. Cells are grown in 96 well plates and exposed to the test compound for 48 hours. Compounds are tested at a single concentration, which is 10^-5 M for most compounds. The reported endpoint is percent growth (GI% or GIPRCNT), where numbers from 0 - 100% represent growth inhibition, and numbers from -100% - 0 represent cell death. For example, a value of 40 represents 60% growth inhibition. A value of 0 means no net growth occurred over the course of the experiment. A value of -40 indicates 40% of cells at the beginning of the experiment died by the end of the experiment. A value of -100 means all cells are dead at the end of the experiment.
# NCI-60 Human Tumor Cell Lines Screen was performed using the standard one-dose NCI protocol, which is described in more detail at https://dtp.cancer.gov/discovery_development/nci-60/default.htm.
# Compounds with GIPRCNT values below 10 were considered active. Activity score was based on GIPRCNT using the following formula: […]
# Score is 0 for GIPRCNT values of 100 or above, 50 for GIPRCNT values of 0, and 100 for GIPRCNT values of -100.
row,Compound,growth
1,CC(=O)NCC(=O)c1ccc([N+](=O)[O-])cc1,102%
2,Nc1ccc2c(O)cc(S(=O)(=O)O)cc2c1,101%
3,CC(C)(O)C(=O)O,97.9%
4,Cc1ccc(=O)[nH]n1,99.7% and 92.4%
5,CCCCCCCCCCCCCCCc1ccc(N)c(OC2OC(CO)C(O)C(O)C2O)c1 (stereo not given),89.7%
6,NC1CCC(C(=O)O)CC1 (stereo not given),103% and 106%
7,CC(=O)Nc1ccc(S(N)(=O)=O)cc1,93% and 96.2%
8,CCCCNc1ccc(Nc2ccccc2)cc1,34.8%
9,CC1CCC2(C(=O)O)CCC3(C)C(=CCC4C5(C)CCC(O)C(C)(C)C5CCC43C)C2C1C (stereo not given),42.9% and 77.6%
10,O=CN1CCCCC1,110%
11,O=C1CSC2=NCCN12,88.7% and 91.1%
12,Cl,102%
13,CCOC(=O)c1c(C)cc(=O)oc1C,98.3%
14,COc1cc(C(O)C2C(=O)OCC2C2(c3ccc4c(c3)OCO4)SCCCS2)cc(OC)c1OC (stereo not given),100%
15,CCN(CCNS(C)(=O)=O)c1ccc(N)c(C)c1,82.3% and 108%
16,C/C(=C\c1ccccc1)c1ccccn1,107%
17,CC(=O)OCC1OC(OC(C)=O)C(OC(C)=O)C(OC(C)=O)C1OC(C)=O (stereo not given),95.6% and 96%
18,Cc1cc(-c2ccc(N=Nc3ccc4c(S(=O)(=O)O)cc(S(=O)(=O)O)c(N)c4c3O)c(C)c2)ccc1N=Nc1ccc2c(S(=O)(=O)O)cc(S(=O)(=O)O)c(N)c2c1O,97.6%
19,C#CCOC(=O)Nc1ccccc1,98.2%
20,Cc1cc2ccccc2cn1,99.4% and 103%

row,Compound,growth
1,N#CC(C#N)N=Nc1ccc(Cl)cc1,88.7%
2,OC1COC(OCc2ccccc2)C(O)C1O (stereo not given),95.4%
3,c1ccc2c(c1)OC1OC2Oc2ccccc21,102%
4,c1ccc(-c2nc3ccccc3s2)cc1,99.6%
5,CN1CNC(=O)NC1,118% and 87.5%
6,CCCCCCCCCCNC(=O)CI,14.3%
7,Nc1cc(N)c(N)cc1N,15.6%
8,N#CC(C#N)N=Nc1cc(Cl)ccc1Cl,96.6%
9,CN(C)CC1CCCCCC(CN(C)C)C1=O (stereo not given),89%
10,O=[N+]([O-])c1cccc(SSc2cccc([N+](=O)[O-])c2)c1,99.2%
11,Fc1ccc([I+]c2ccc(F)cc2)cc1,66.4%
12,Oc1ccc(Cc2ccccc2Cl)c(O)c1,96.2%
13,c1ccc(CNCCNCc2ccccc2)cc1,96%
14,CCCCOc1ccc(Nc2cc(Cl)ccc2C(=O)O)cn1,98.1% and 96.9%
15,O=c1n(CC2CO2)c(=O)n(CC2CO2)c(=O)n1CC1CO1 (stereo not given),56.2%
16,O=C1c2c(O)ccc(O)c2C(=O)c2c(NCCNCCO)ccc(NCCNCCO)c21,-67% (active) and -99.7% (active)
17,Nc1nc(N)c2[nH]cnc2n1,111%
18,O=C1OC(C(O)C(O)CO)C(O)=C1O (stereo not given),104% and 92.5%
19,COc1ccc(N/C=C/C2=[N+](C)c3ccccc3C2(C)C)c(OC)c1,91.2%
20,COc1ccc(C(=O)CC(c2ccccc2)C(C#N)c2ccccc2)cc1 (stereo not given),83.2%

# Reference: PubChem BioAssay (NCI)
